Measured values from PubChem BioAssay (Tox21).
Records with an inconclusive call do not appear. Active and inactive are the calls of the source. Calls follow the shape of the dose curve; as a rule, active = well fitted cell-killing curve with a large enough effect in the repeat runs; inconclusive = weak or mixed curves, or effect the other way; inactive = flat fitted curve, though single readings scatter.

Assay: qHTS assay to identify small molecule agonists of the TGF-beta/Smad signaling pathway - cell viability counter screen (AID 1346829); also: top concentration of the series differs between compounds; nearly all actives have a fitted effect of over 45% in size
Details: SBE-bla HEK293T viability, CellTiter-Glo luminescence, 5 h; series mostly up to 76.8 µM
From the text: National Center for Advancing Translational Sciences [NCATS]
NIH Chemical Genomics Center [NCGC]
U.S. Environmental Protection Agency [EPA]
National Institutes of Environmental Health Sciences [NIEHS]
National Toxicology Program [NTP]
U.S. Food and Drug Administration [FDA]
Transforming growth factor beta (TGF-beta) superfamily consists of a large number of structurally related dimeric proteins that act as hormones or local mediators in regulating a wide range of biological functions. This superfamily includes TGF-betas themselves, the bone morphogenetic proteins (BMPs) and the activins. These ligands induce oligomerization of serine/threonine receptor kinases and phosphorylate the cytoplasmic signaling molecules of Smad protein family. CellSensor SBE-bla HEK 293T cell line (Life Technologies, Carlsbad, CA), responsive to TGF-beta was used to screen Tox21 10K compound library for identification of agonists/antagonists of the Smad signaling pathway. This cell line contains a beta-lactamase reporter gene under control of the Smad binding element (SBE) stably integrated into HEK 293T cells. Also cytotoxicity of the compounds was tested in parallel by measuring the cell viability using CellTiter-Glo assay system in the same wells.
Tox21 Assay Protocol Summary:
SBE-bla HEK 293T cells were dispensed at 4,000/well in 6 uL of assay medium into black wall/clear-bottom 1536-well plates using a Multidrop Combi (ThermoFisher Scientific, Waltham, MA) dispenser. After the assay plates were incubated at 37 C and 5% CO2 for an overnight, 23 nL of compounds dissolved in DMSO, positive controls or DMSO only was transferred to the assay plate by a Pintool station (Kalypsys, San Diego, CA). The assay plates were incubated at 37 C and 5% CO2 for 5 hr. One uL of LiveBLAzer B/G FRET substrate (Life Technologies) was added using a Flying Reagent Dispenser (FRD, Aurora Discovery, San Diego, CA) and the plates were incubated at room temperature for 2 hr. Fluorescence intensity (405 nm excitation, 460 nm and 530 nm emissions) was measured using an Envision plate reader (PerkinElmer, Shelton, CT). For cytotoxicity read, 4 uL of CellTiter-Glo reagent (Promega Corporation, Madison, WI) was added to each well of the assay plates using FRD. After 30min incubation at room temperature, the luminescence intensity was measured using ViewLux plate reader (PerkinElmer).
% is scaled to controls: 0 for no effect and ±100 for the full control effect.

Structure (SMILES)	outcome	activity change, negative = cytotoxicity
NCCC(O)(P(=O)(O)O)P(=O)(O)O	inactive	
CCCCCCCCc1ccc(S(=O)(=O)O)cc1	inactive	
O=C1CCCc2ccccc21	inactive	
O=C1CCN(c2ccccc2)N1	inactive	
O=C(O)c1cccc(Cl)c1Cl	inactive	
CC(=O)Nc1ccc(C)c(Cl)c1	inactive	
N#CSCC(=O)O	inactive	
CCCNC(C)C(=O)Nc1c(C)csc1C(=O)OC (stereo not given)	inactive	
CCC(=O)Nc1ccc(O)cc1	inactive	
CCOC(=O)CS	inactive	
O=S(=O)(O)C(F)(F)F	inactive	
O=c1oc2c(O)c(O)cc3c(=O)oc4c(O)c(O)cc1c4c23		10.9% [at 15.8 µM] (inactive)
Nc1ccc2ccccc2c1S(=O)(=O)O	inactive	
CC(=O)OC1C2(C)CCC(C2)C1(C)C (stereo not given)	inactive	
CC/C=C\CCOC(=O)C(C)C	inactive	
CCCCNc1cc(C(=O)O)cc(S(N)(=O)=O)c1Oc1ccccc1	inactive	
C[C@@H]1CN(c2c(F)c(N)c3c(=O)c(C(=O)O)cn(C4CC4)c3c2F)C[C@H](C)N1		-11.5% [at 15.8 µM] (inactive)
CC1CN(c2ccccc2)NC1=O (stereo not given)	inactive	
C=CCCCCCCCCO	inactive	
FC(F)(F)c1ccccc1	inactive	

Structure (SMILES)	outcome	activity change, negative = cytotoxicity
O=C(O[C@@H](C(=O)O)[C@@H](OC(=O)c1ccccc1)C(=O)O)c1ccccc1	inactive	
CCCCC(CC)COC(=O)COc1cc(Cl)c(Cl)cc1Cl (stereo not given)	inactive	
Cn1cnc2c(F)c(Nc3ccc(Br)cc3Cl)c(C(=O)NOCCO)cc21	inactive	
CCN(CCCc1ccccc1)CCCc1ccccc1	inactive	
NC/C=C/C(=O)O	inactive	
CC(C)OC(C)C	inactive	
CCNCCO	inactive	
CCc1cc(Cl)c(OC)c(C(=O)NC[C@@H]2CCCN2CC)c1O	inactive	
NNS(=O)(=O)c1ccc(Oc2ccc(S(=O)(=O)NN)cc2)cc1	inactive	
O=c1[nH]c(=O)n([C@H]2C[C@H](O)[C@@H](CO)O2)cc1C(F)(F)F	inactive	
OCCN(CCO)CCN(CCO)CCO	inactive	
CCOC(=O)c1cc(=O)c2c(OCC(COc3cccc4oc(C(=O)OCC)cc(=O)c34)OC(=O)[C@@H](N)CCCCN)cccc2o1	inactive	
CCCCNCCCC	inactive	
CC1(O)CSC(C)(O)CS1 (stereo not given)	inactive	
CCOc1ccc2nc(N)sc2c1	inactive	
CO[C@@]1(NC(=O)CSCC#N)C(=O)N2C(C(=O)O)=C(CSc3nnnn3C)CS[C@@H]21	inactive	
CC(C)=CCC[C@](C)(O)[C@@H]1CC=C(C)CC1	inactive	
CC[C@H]1CC[C@H](NCc2cc3c(cc2OC)[C@H]2C[C@H]2C(=O)N3C)[C@H](c2ccccc2)N1	inactive	
CCCCc1ccc2nc(NC(=O)OC)[nH]c2c1	inactive	
CN(C)CC[C@@H](c1ccc(Cl)cc1)c1ccccn1	inactive	
